Most compounds without a hit are left out; they make up all but 6.5% or so of the library.
NADH enzymes = inhibitors of PK/LDH coupling enzymes, profiling panel, artefact control, biochemical, MLSMR library; coupled PK/LDH NADH assays, four targets; IC50, µM (series often up to 10 µM); 65,000 compounds, 0.02% hits;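 active means single-dose screening hits from any of four coupled enzyme assays that gave an IC50 when retested across doses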;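 further: the DPM-DC format reads NADH fluorescence rather than 340 nm absorbance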
DPM-DC inhibit = S. pneumoniae DPM-DC inhibitors, primary screen, biochemical, PK/LDH-coupled NADH fluorescence; diphosphomevalonate decarboxylase (Streptococcus pneumoniae D39); purified DPM-DC; calls only at 10 µM; 65,000 compounds, 0.49% hits; AID 556, 2006;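 active means the 320 compounds with the highest percent inhibition in the single-dose primary screen, excluding strongly autofluorescent ones, cut at about 32% in these data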;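 further: kinetic rate of NADH fluorescence loss reporting ADP formed by the decarboxylase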
MK inhibit = S. pneumoniae MK inhibitors, primary screen, biochemical, PK/LDH-coupled NADH absorbance. purified MK, PK/LDH-coupled NADH absorbance 340 nm. 65,000 compounds, 0.48% hits. inhibition, % at 10 µM;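 active means ranked among the strongest by inhibition in the single 10 µM screen, a fixed top-ranked set picked for dose follow-up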
A340 absorber = compound light absorbance at 340 nm, profiling panel, artefact control, biochemical, MLSMR library, data from PS, PMK, MK assays; compound absorbance at 340 nm, fold over control; fold change at 10 µM; 65,000 tested, under 10 active; AID 708, 2007;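 active means at 10 µM dose, initial 340 nm absorbance at least 2 fold that of control wells; inactive means change under 2 fold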;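 further: initial absorbance extrapolated from kinetic A340 decline of NADH oxidation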
PMK inhibit = S. pneumoniae PMK inhibitors, primary screen, biochemical, mevalonate pathway, pilot trial included; purified PMK, PK/LDH-coupled NADH absorbance 340 nm; inhibition, % at 10 µM; 65,000 compounds, 0.49% hits; phosphomevalonate kinase (Streptococcus pneumoniae D39); AID 539, 2006;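 active means top-ranked compounds by inhibition in the single 10 µM screen, taking a fixed number of the strongest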
Fluor 339 460 = intrinsic fluorescence of library compounds, ex339/em460 – biochemical, MLSMR library, data from DPM-DC assay, artefact control, profiling panel | compound autofluorescence, ex339/em460 nm, NADH buffer; hits give high values; 1 = no-compound wells, NADH background | fluorescence fold increase at 10 µM | 65,000 compounds, 5.5% hits | AID 709, 2007;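 active means at 10 µM, mean starting fluorescence two-fold or more over control wells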;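 further: signal is the first read of a kinetic run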
Hits are given with their value; - = inactive; . = not tested or not shown; + = active, no number; [ ] = dose if it differs, or a comment.

SMILES	NADH enzymes	DPM-DC inhibit	MK inhibit	A340 absorber	PMK inhibit	Fluor 339 460
O=C1NCCN2CCCC12 (stereo unspecified)	-	-	-	-	-	-
COc1ccc(CN2CCN(c3ccccc3)CC2)c(C)c1C	-	-	50	-	-	-
CN(C)CCN=Cc1c(O)n(-c2cccc3ccccc23)c(=O)[nH]c1=O	-	-	-	-	-	-
COCCCn1c(N)c(C(=O)OCCOC)c2nc3ccccc3nc21	-	.	-	-	-	3.8
CCC(=O)Nc1cc(C(=O)N2CCC3(CC2)OCCO3)ccc1S(=O)(=O)c1ccc(C)cc1	-	-	-	-	-	-
CCOC(=O)c1cc2c(cn1)[nH]c1ccccc12	-	+[fluoresces]	-	-	-	2.2
COc1ccc(CCNC(=O)c2c(N)n(CCN3CCOCC3)c3nc4ccccc4nc23)cc1	-	.	-	-	-	3.4
Nc1c(C(=O)OC2CCCCC2)c2nc3ccccc3nc2n1CC1CCCO1 (stereo unspecified)	-	.	-	-	-	3.61
CC(=O)c1cccc(NC2=NCC(C)S2)c1 (stereo unspecified)	-	-	-	-	-	-
CC(Cc1ccccc1)[n+]1cc(/N=C(\[O-])N(C)C)on1 (stereo unspecified)	-	-	-	-	-	-
CCOC(=O)c1c(N)n(Cc2ccc(OC)cc2)c2nc3ccccc3nc12	-	.	-	-	-	3.9
Cc1cc(OCc2nn[nH]n2)c2c3c(c(=O)oc2c1)CCC3	-	.	-	-	-	3.86
CC(c1ccc(F)cc1)n1cc(C(=O)NCc2ccc3c(c2)OCO3)nn1 (stereo unspecified)	-	-	-	-	-	-
Cn1c2ccccc2c2c(C(=O)N3CCC4(CC3)OCCO4)cn(C3CCCCC3)c(=O)c21	-	.	-	-	-	2.12
CCOC(=O)c1c(C)n(CCOC)c2ccc(O)cc12	-	-	-	-	-	-
COc1cc(OC)c(OC)cc1CNCCc1ccc(OC)c(OC)c1	-	-	42	-	-	-
COc1cc(CN2CCN(C(=O)COc3ccccc3)CC2)cc(OC)c1OC	-	-	47	-	-	-
CC[C@@H](CO)NC(=O)[C@@H]1C=C2c3cccc4c3c(cn4C)C[C@H]2N(C)C1	-	.	-	-	-	2.5
Nc1ccccc1C(=O)OC1CSC1	-	.	-	-	-	-
Cn1c(C(=O)N2CCC3(CC2)OCCO3)cc2c(=O)n(C)c3ccccc3c21	-	-	-	-	-	-

Screening results: PubChem BioAssay, SRMLSC
